Results on 4 compounds are retold here after PubChem BioAssay (EPA / NIEHS).

As a reminder, the AC50 is the midpoint of the concentration-response curve, whichever way the signal moves.

A short description of test [1]: BSK_LPS_PGE2: BioMAP Diversity Plus: LPS Assay for Prostaglandin E2 (PGE2) Biomarker Activity (AID 2283082).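 For AC50: secreted prostaglandin E2 measured by ELISA in LPS-stimulated co-culture.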 As to conditions: primary human HUVEC with PBMC; actives raise or lower the signal. The essentials:
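PGE2 release measured by ELISA in an LPS-activated co-culture of human umbilical vein endothelial cells and peripheral blood mononuclear cells, read at 24 h post-dosing. DMSO served as baseline for bidirectional curve fitting.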

Read-out in test [2]: Macrophage colony-stimulating factor (MCSF), CSF1 (gene 1435)
The test is described as follows: BSK_LPS_MCSF: BioMAP Diversity Plus: LPS Assay for Macrophage colony-stimulating factor (MCSF) Biomarker Activity (AID 2283083). The following applies: primary human HUVEC with PBMC; actives raise or lower the signal. The essentials:
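Compound is added to a human vascular primary co-culture of umbilical vein endothelium and blood mononuclear cells. After 24 h, M-CSF is quantified by ELISA. Signal changes are fitted in both directions against DMSO.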

Read-out in test [3]: Tissue Factor, F3 (gene 2152)
Put plainly: BSK_LPS_TissueFactor: BioMAP Diversity Plus: LPS Assay for Tissue Factor Biomarker Activity (AID 2283084). The following applies: primary human HUVEC with PBMC; actives raise or lower the signal. The essentials: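 In this co-culture system of umbilical vein endothelium with PBMC, stimulated with LPS, cell-surface CD142 is detected by ELISA at 24 h. Endpoint values derive from bidirectional fitting, DMSO serving as baseline.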

Read-out in test [4]: Tumor necrosis factor (Homo sapiens) (UniProt P01375)
Put plainly: BSK_LPS_TNFa: BioMAP Diversity Plus: LPS Assay for Tumour Necrosis Factor alpha (TNFa) Biomarker Activity (AID 2283085).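 For AC50: TNFa protein level quantified by ELISA in the co-culture.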 The following applies: primary human HUVEC with PBMC; actives raise or lower the signal. The method in brief: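 TNFa was quantified by ELISA in LPS-activated co-cultures of human endothelial cells and PBMC, 24 h post-dosing. Both increases and decreases versus DMSO were fitted.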

Read-out in test [5]: Vascular cell adhesion molecule 1 (VCAM1), VCAM1 (gene 7412)
Put plainly: BSK_LPS_VCAM1: BioMAP Diversity Plus: LPS Assay for Vascular cell adhesion molecule 1 (VCAM1) Biomarker Activity (AID 2283086). The following applies: primary human HUVEC with PBMC; actives raise or lower the signal. The essentials:
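VCAM-1 quantified by ELISA in an LPS-activated co-culture of human endothelial cells and peripheral blood mononuclear cells, read 24 h post-treatment. Fitted in both directions versus DMSO; parallel SRB staining flags overt cytotoxicity.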

Read-out in the next test: CD38, CD38 (gene 952)
The test is described as follows: BSK_SAg_CD38: BioMAP Diversity Plus: SAg Assay for CD38 Biomarker Activity (AID 2283087). As to conditions: primary human HUVEC with PBMC; actives raise or lower the signal. The method in brief:
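CD38 quantified by ELISA (fluorescence) in a superantigen-activated endothelial cell–PBMC co-culture at 24 h post-dose. Activity fitted in both directions relative to DMSO; parallel SRB and Alamar Blue cytotoxicity read-outs.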

Read-out in a further test: CD40, CD40 (gene 958)
Put plainly: BSK_SAg_CD40: BioMAP Diversity Plus: SAg Assay for CD40 Biomarker Activity (AID 2283088). As to conditions: primary human HUVEC with PBMC; actives raise or lower the signal. The essentials:
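Fluorescence ELISA read-out of CD40 from umbilical vein endothelium plus peripheral blood mononuclear cells, sampled 24 h after dosing. Values come from bidirectional curve fitting with DMSO as baseline.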

Read-out in another test: CD69, CD69 (gene 969)
The test is described as follows: BSK_SAg_CD69: BioMAP Diversity Plus: SAg Assay for CD69 Biomarker Activity (AID 2283089). As to conditions: primary human HUVEC with PBMC; actives raise or lower the signal. The essentials: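 ELISA, fluorescence read-out: CD69 on human umbilical vein endothelial cell + PBMC co-culture, 24 h post-dosing. Gain or loss of signal fitted bidirectionally against DMSO baseline.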

Read-out in test [6]: Monocyte Chemoattractant Protein-1 (MCP1), CCL2 (gene 6347)
Put plainly: BSK_SAg_MCP1: BioMAP Diversity Plus: SAg Assay for Monocyte Chemoattractant Protein-1 (MCP1) Biomarker Activity (AID 2283090). The following applies: primary human HUVEC with PBMC; actives raise or lower the signal. The method in brief:
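Values derive from bidirectional fitting of ELISA-measured MCP1 against DMSO controls. Readings were taken 24 h after dosing human vascular endothelial cells co-cultured with peripheral blood mononuclear cells under superantigen stimulation.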

Read-out in test [7]: E-selectin (Homo sapiens) (UniProt P16581)
Put plainly: BSK_SAg_Eselectin: BioMAP Diversity Plus: SAg Assay for Eselectin Biomarker Activity (AID 2283091). The following applies: primary human HUVEC with PBMC; actives raise or lower the signal. The method in brief:
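Primary human endothelial cells and peripheral blood mononuclear cells were co-cultured and exposed to chemical for 24 hours. E-selectin levels were then quantified by ELISA, with bidirectional curve fitting normalised to DMSO controls.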

Read-out in test [8]: Monokine induced gamma interferon (MIG), CXCL9 (gene 4283)
Put plainly: BSK_SAg_MIG: BioMAP Diversity Plus: SAg Assay for Monokine induced gamma interferon (MIG) Biomarker Activity (AID 2283092). The following applies: primary human HUVEC with PBMC; actives raise or lower the signal. The method in brief:
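ELISA readout of MIG/CXCL9; primary human umbilical vein endothelial cells co-cultured with peripheral blood mononuclear cells; 24 h post-dose; gain/loss fit vs DMSO baseline.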

Test [9] can be described thus: BSK_SAg_PBMCCytotoxicity: PBMC Cytotoxicity Assessment in the BioMAP Diversity Plus: SAg Assay (AID 2283093).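 For AC50: PBMC superantigen activated with SEB plus TSST-1 one hour after compound addition.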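 Note: fitted both ways against DMSO so a hit may be loss or gain of signal.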 The following applies: primary human HUVEC with PBMC. The method in brief:
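PBMC viability by Alamar Blue reduction, fluorescence read at 546/580 nm after 6 h dye exposure. Cells were dosed 1 h before SEB plus TSST-1 activation (20 ng/mL final each), then held 90 h; endothelial/PBMC human co-culture.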

Read-out in test [10]: Interleukin-8 (IL8), CXCL8 (gene 3576)
Put plainly: BSK_SAg_IL8: BioMAP Diversity Plus: SAg Assay for Interleukin-8 (IL8) Biomarker Activity (AID 2283094). As to conditions: primary human HUVEC with PBMC; actives raise or lower the signal. The essentials:
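ELISA readout of IL-8 from a superantigen-activated endothelial/PBMC primary human co-culture, taken 24 h post-dosing and fitted in both directions against DMSO; parallel SRB total-protein staining flags overt cytotoxicity.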

Test [11] in a line: BSK_SAg_Proliferation: Cell Proliferation Assessment in the BioMAP Diversity Plus: SAg Assay (AID 2283095).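 Note: relative cell number as total protein by SRB absorbance in sub-confluent culture.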 The following applies: primary human HUVEC with PBMC. The method in brief:
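Relative cell number in the endothelial cell/PBMC co-culture was quantified at 96 h by SRB staining (0.1% SRB, 10% TCA fixation, read at 560 nm). Curves were fitted in both directions relative to DMSO baseline.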

The target of test [12] is human CYP2A6, CYP2A6 (gene 1548) (UniProt P11509). The test is described as follows: NVS_ADME_hCYP2A6: NovaScreen (NVS) CYP450-related Enzyme Activity (ADME) Assay for human CYP2A6 (AID 2283099; active = hit-call score of the fitted dose curve at least 0.9, where 1 is the maximum). The essentials:
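Recombinant human CYP2A6 from insect cells was incubated with chemical for 0.5 h and activity read by fluorescence. Single-concentration duplicates at 10 uM preceded concentration-response testing to 20 uM, with activity referenced to acetonitrile.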

The target in test [13] is human CYP1A1, CYP1A1 (gene 1543) (UniProt P04798). Put plainly: NVS_ADME_hCYP1A1: NovaScreen (NVS) CYP450-related Enzyme Activity (ADME) Assay for human CYP1A1 (AID 2283100; active = hit-call score of the fitted dose curve at least 0.9, where 1 is the maximum). The method in brief: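 Compounds first went through duplicate single-concentration testing at 10 uM against purified CYP1A1. Those passing a threshold such as 30% inhibition entered singleton dose-response, highest concentration 20 uM. Signal was fluorescence measured after 1 hour.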
Chain of human CYP1A1, CYP1A1 (gene 1543) (P04798 whole entry, looked up): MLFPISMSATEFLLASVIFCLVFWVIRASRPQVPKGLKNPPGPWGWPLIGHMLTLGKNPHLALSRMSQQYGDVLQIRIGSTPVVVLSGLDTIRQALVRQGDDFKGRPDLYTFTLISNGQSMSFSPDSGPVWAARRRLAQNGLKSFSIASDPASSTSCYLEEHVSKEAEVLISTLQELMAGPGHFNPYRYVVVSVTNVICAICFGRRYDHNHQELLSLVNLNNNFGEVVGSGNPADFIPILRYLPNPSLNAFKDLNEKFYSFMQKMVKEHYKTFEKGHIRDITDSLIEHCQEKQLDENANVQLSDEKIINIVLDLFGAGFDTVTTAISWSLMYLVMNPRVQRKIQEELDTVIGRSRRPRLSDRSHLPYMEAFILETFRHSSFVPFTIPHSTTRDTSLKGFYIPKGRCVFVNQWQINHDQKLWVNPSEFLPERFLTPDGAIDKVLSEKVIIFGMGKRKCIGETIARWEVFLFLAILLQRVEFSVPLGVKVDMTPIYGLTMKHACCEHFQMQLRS

The target in test [14] is human CYP2B6, CYP2B6 (gene 1555) (UniProt P20813). Put plainly: NVS_ADME_hCYP2B6: NovaScreen (NVS) CYP450-related Enzyme Activity (ADME) Assay for human CYP2B6 (AID 2283101; active = hit-call score of the fitted dose curve at least 0.9, where 1 is the maximum). The essentials: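 Fluorescence-based enzyme activity of recombinant human CYP2B6, measured 1 h post-dose against acetonitrile vehicle baseline. Screened at a single concentration of 10 uM in duplicate before concentration-response follow-up.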
Chain of human CYP2B6, CYP2B6 (gene 1555) (P20813 whole entry, looked up): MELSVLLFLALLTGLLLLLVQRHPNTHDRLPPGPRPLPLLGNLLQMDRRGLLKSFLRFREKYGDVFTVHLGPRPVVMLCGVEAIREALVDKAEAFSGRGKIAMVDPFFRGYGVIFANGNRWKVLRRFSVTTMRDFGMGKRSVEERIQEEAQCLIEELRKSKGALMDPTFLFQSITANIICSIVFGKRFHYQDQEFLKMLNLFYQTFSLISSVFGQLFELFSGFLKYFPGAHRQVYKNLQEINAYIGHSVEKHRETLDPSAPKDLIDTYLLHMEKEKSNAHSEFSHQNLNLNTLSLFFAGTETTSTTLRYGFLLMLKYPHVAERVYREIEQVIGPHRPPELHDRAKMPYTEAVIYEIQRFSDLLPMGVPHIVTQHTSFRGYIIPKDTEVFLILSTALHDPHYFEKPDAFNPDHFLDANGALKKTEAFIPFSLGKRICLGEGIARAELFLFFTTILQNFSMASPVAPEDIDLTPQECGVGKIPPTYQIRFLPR

In test [15] the target is human CYP1A2, CYP1A2 (gene 1544) (UniProt P05177). The test is described as follows: NVS_ADME_hCYP1A2: NovaScreen (NVS) CYP450-related Enzyme Activity (ADME) Assay for human CYP1A2 (AID 2283102; active = hit-call score of the fitted dose curve at least 0.9, where 1 is the maximum;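 for AC50: fluorescence from turnover of a fluorogenic substrate by recombinant insect-cell CYP1A2; potency for inhibition since loss of fluorescence marks reduced CYP1A2 activity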). The method in brief: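 Compounds were tested at 10 uM in duplicate against recombinant CYP1A2 produced in insect cells. Enzyme activity was measured by fluorescence 0.5 h after dosing, with loss of signal versus acetonitrile control. Active compounds were re-tested in concentration series.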
Chain of human CYP1A2, CYP1A2 (gene 1544) (P05177 whole entry, looked up): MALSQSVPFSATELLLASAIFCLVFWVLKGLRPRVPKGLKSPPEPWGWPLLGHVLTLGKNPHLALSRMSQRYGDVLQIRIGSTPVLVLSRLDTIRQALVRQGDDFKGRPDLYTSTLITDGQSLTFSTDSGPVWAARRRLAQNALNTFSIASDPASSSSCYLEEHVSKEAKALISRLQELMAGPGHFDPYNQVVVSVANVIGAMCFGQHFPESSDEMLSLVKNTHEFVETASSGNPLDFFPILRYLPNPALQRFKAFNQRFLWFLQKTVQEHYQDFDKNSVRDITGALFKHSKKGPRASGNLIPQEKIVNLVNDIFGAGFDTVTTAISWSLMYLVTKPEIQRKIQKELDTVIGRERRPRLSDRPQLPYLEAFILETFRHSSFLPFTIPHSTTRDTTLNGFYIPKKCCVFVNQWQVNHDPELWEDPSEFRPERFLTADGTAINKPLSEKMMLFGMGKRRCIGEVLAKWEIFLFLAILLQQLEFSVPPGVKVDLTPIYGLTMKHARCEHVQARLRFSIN

Test [16] in a line: BSK_SAg_SRB: Viability Assessment in the BioMAP Diversity Plus: SAg Assay (AID 2283096).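 Note: cells read one day after compound addition; hits may be either gain or loss of signal compared with DMSO.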 The following applies: primary human HUVEC with PBMC. The method in brief: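 Compounds were added to a human vascular co-culture of umbilical vein endothelium and PBMC. After 24 h, parallel cultures were fixed with 10% TCA, stained with 0.1% sulforhodamine B and read at 560 nm. Gain or loss of signal was fitted relative to DMSO.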

In test [17] the target is human CYP19A1, CYP19A1 (gene 1588) (UniProt P11511). Put plainly: NVS_ADME_hCYP19A1: NovaScreen (NVS) CYP450-related Enzyme Activity (ADME) Assay for human CYP19A1 (AID 2283098; active = hit-call score of the fitted dose curve at least 0.9, where 1 is the maximum). The method in brief: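 Fluorescence intensity read-out; activity taken as signal loss relative to acetonitrile vehicle. Extracted enzyme, specific substrate, no cells, 0.5 h exposure. Duplicate single-point screen at 10 uM, then concentration–response follow-up for actives.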
Chain of human CYP19A1, CYP19A1 (gene 1588) (P11511 whole entry, looked up): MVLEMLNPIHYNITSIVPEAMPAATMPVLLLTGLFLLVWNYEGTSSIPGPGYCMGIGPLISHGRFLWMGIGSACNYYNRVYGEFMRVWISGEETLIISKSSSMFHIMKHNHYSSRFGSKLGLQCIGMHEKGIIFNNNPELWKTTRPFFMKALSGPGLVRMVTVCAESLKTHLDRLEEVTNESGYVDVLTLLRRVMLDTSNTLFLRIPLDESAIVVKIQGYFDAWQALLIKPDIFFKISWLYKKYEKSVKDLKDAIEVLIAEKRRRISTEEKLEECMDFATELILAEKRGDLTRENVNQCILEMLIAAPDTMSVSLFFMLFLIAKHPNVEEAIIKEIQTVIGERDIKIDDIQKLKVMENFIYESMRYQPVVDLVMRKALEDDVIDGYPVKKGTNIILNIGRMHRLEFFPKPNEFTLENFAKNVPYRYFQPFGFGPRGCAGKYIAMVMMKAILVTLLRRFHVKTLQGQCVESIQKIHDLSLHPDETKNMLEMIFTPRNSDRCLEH

Molecules are shown by their SMILES. Inconclusive results are not listed. The source made the active and inactive calls. Rule for the calls, unless noted: active = hit-call score of the fitted dose curve at least 0.9, where 1 is the maximum; inactive = score below 0.9.

Chain of Tumor necrosis factor (Homo sapiens) (P01375 whole entry, looked up): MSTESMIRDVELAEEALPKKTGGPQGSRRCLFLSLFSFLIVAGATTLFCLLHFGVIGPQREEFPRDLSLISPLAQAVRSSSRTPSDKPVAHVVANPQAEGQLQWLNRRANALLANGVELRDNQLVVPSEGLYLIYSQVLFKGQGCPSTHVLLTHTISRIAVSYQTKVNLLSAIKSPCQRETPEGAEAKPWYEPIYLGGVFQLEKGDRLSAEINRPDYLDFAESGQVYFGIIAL
Chain of human CYP2A6, CYP2A6 (gene 1548) (P11509 whole entry, looked up): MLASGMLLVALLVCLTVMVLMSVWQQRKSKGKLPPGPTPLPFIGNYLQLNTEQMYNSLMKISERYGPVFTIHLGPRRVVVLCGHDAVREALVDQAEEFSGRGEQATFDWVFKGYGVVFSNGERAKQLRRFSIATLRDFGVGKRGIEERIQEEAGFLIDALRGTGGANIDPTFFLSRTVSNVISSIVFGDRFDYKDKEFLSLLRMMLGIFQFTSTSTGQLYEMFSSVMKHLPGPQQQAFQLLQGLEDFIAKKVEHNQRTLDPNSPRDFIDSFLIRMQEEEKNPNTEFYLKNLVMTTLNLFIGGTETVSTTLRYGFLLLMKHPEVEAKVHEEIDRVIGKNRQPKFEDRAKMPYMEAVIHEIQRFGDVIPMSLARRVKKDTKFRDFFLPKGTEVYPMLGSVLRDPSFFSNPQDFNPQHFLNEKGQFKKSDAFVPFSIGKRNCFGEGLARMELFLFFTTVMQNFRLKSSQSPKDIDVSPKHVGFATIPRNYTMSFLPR
Chain of E-selectin (Homo sapiens) (P16581 whole entry, looked up): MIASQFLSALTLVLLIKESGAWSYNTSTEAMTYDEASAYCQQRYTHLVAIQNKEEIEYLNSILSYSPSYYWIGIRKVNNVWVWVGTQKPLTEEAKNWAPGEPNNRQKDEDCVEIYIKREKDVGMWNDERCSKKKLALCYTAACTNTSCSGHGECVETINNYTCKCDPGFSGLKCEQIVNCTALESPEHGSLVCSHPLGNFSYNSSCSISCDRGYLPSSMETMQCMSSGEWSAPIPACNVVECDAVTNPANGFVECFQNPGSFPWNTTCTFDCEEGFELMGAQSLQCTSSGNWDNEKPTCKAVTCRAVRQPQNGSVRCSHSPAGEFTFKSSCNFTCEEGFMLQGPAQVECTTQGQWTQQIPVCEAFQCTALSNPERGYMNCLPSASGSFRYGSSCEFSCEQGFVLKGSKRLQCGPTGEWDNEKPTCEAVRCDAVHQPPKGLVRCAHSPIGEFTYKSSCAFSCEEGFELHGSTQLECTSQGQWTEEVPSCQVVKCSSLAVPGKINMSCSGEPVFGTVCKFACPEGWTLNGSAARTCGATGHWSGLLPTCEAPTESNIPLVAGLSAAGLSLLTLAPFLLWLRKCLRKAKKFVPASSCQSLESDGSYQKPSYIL

As for `Nc1ccc(N=Nc2ccccc2)cc1`, the AC50 in [1] was 3.55 µM (active); in test [4], 6.01 µM (active); in [5] it was 14.2 µM (active); in test [14], 0.261 µM (active). The outcome in test [2] was “inactive”; in test [3], “inactive”; with CD38, CD38 (gene 952) it was “inactive”; in the test with CD40, CD40 (gene 958), “inactive”; with CD69, CD69 (gene 969), “inactive”; in [6], “inactive”. Besides, the result in test [7], in test [8], in test [9], in test [10], in test [11] and in [12] was inactive. The outcome in test [13] and in [15] was inactive.

As for `C[N+](C)(C)CC1CO1` (centres undefined), the outcome is “inactive” in test [1]; “inactive” in [2]; “inactive” in [3]; “inactive” in [4]; “inactive” in test [5]; “inactive” with CD38, CD38 (gene 952). Further, the outcome in the test with CD40, CD40 (gene 958) was “inactive”; in the test with CD69, CD69 (gene 969) it was “inactive”; in test [6], “inactive”; in test [7], “inactive”; in [8] it was “inactive”; in [9], “inactive”. In addition, the outcome in [10], in test [11], in test [16] and in test [12] was inactive.

Consider `Clc1ccccc1Cl`, for which the outcome was “inactive” in [1]; “inactive” in test [2]; “inactive” in test [3]; “inactive” in [4]; “inactive” in test [5]; “inactive” in the test with CD38, CD38 (gene 952). The outcome with CD40, CD40 (gene 958) was “inactive”; in the test with CD69, CD69 (gene 969) it was “inactive”; in [6] it was “inactive”; in [7], “inactive”; in test [8], “inactive”; in test [9], “inactive”. The result in test [10], in test [11], in test [17] and in test [12] was inactive.

On to `CCOC(=O)[C@]1(c2ccccc2)Oc2ccccc2[C@@H]1N`, for which the outcome is “inactive” in test [1]; “inactive” in [2]; “inactive” in [3]; “inactive” in test [4]; “inactive” in [5]; “inactive” in the test with CD40, CD40 (gene 958). Further, the outcome with CD69, CD69 (gene 969) was “inactive”; in [7] it was “inactive”; in test [8], “inactive”; in test [10], “inactive”; in test [16] it was “inactive”; in [12], “inactive”. Also, the call in [13] was inactive. The AC50 is 36.2 µM (active) with CD38, CD38 (gene 952); 30.1 µM (active) in [6]; 24.3 µM (active) in [9]; 31.3 µM (active) in [11]; 0.269 µM (active) in test [14]; 5.07 µM (active) in test [15].
